# Assay outcomes: PubChem BioAssay, Broad Institute
# BL2 CD40 inh – CD40 pathway inhibition in BL2 cells | BL2 NF-kB luciferase reporter, CD40L-induced, 4 h | inhibition, % at 10 µM | hit rate 0.94% among 83,000;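 active = mean inhibition of at least 50% with a set share of replicates also reaching that level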;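 note: 0% = neutral control wells and 100% = IKK inhibitor VII at 50 µM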
# * hit, by the source's call; [ ] = another dose, or the depositor's remark. This is one part of a sample in which hits are shown more often than they occur.
SMILES,BL2 CD40 inh
O=C(NCCc1ccccc1)c1ccc2nccnc2c1,72*
CCCNC(=O)N1[C@@H]2CNC[C@H]1C2c1ccc(-c2ccc(C#N)cc2)cc1 (stereo not given in full),-7
N#C[C@@H]1[C@H](c2ccc(C3=CCCC3)cc2)[C@@H](CO)N1C(=O)Cc1ccncc1,2[25 µM]
COCc1cc(=O)[nH]c(Nc2nc3ccccc3o2)n1,17
COCC(=O)N1[C@@H](C#N)[C@@H](c2ccccc2-c2ccccc2F)[C@@H]1CO,-6[25 µM]
Cc1ccc(NC(=O)N2CCC(c3nc4c(nnn4Cc4cccc(Cl)c4)c(=O)[nH]3)CC2)cc1,42
